# From PubChem BioAssay (EPA / NIEHS)
# “And” between values parts separate entries of the source, which are not always exact repeats. Identical values can stand only once. Some structures have more than one record in an assay (separate samples or runs), and their calls can disagree. The source made the active and inactive calls. How the source made its calls: active means hit-call score of the fitted dose curve at least 0.9, where 1 is the maximum; inactive means score below 0.9.
# Read-out: Lipase C (LIPC), LIPC (gene 3990)
# Experiment: LTEA_HepaRG_LIPC: Life Technologies and Expression Analysis (LTEA) Assay for Lipase C (LIPC) using HepaRG (AID 2283514)
# Conditions: mRNA level, 48 h; actives raise or lower the signal
# Procedure: LTEA_HepaRG is a cell based, multiplexed-readout assay that uses HepaRG, a human liver cell line, with measurements taken at 48 hours after chemical dosing on a 96-well plate.LTEA_HepaRG_LIPC is one of 102 assay component(s) measured in the LTEA HepaRG cell culture assay. It is a marker of Steatosis.Data from the assay component LTEA_HepaRG_LIPC was analyzed into 1 endpoint. This assay endpoint, LTEA_HepaRG_LIPC, was analyzed with bidirectional fitting relative to DMSO as the negative control and baseline of activity. Using a type of inducible reporter, measures of mRNA induction for gain or loss-of-signal activity can be used to understand regulation of transcription factor activity. To generalize the intended target to other relatable targets, this assay endpoint is annotated to the esterase intended target family, where the subfamily is lipase.
# A total of 1060 chemcials from the ToxCast library were tested in eight-point concentration-response experiments. Cell culture and cytotoxicity assays were conducted at Thermo Fisher Scientific's Custom Services facility (Madison, WI). A single lot of human HepaRG cells (Thermo Fisher Scientific, Frederick, MD) was used for the cell culture experiments. 96-well format collagen type I coated plates of human HepaRG cells were prepared using established methods. Briefly, cryopreserved HepaRG cells were thawed, plated at a density of approximately 100,000 cells/well in HepaRG Thaw, Plate, and General Purpose media (HPRG770, Thermo Fisher Scientific), and incubated for 48 hours. 0.5% DMSO was selected as vehicle control to balance the requisite need of DMSO in HepaRG cultures to maintain differentiation (for example, baseline metabolism, proportions of hepatocytes vs. cholangiocytes), while enabling further hepatic receptor pathway activation (for example, PXR and CAR) in response to chemical exposure. 48 hours after plating, the culture medium was replaced with HepaRG Serum-Free Incudtion Media. Cells were exposed to each test chemical in duplicate and maintained in CO2 incubators for another 48 hours. Chemical plates were thawed to room temperature and 200x concentrations of treatment groups were prepared. 8-point conentration-reponse curves were made with the highest exposure at 100 uM, followed by half-log dilutions, all in 0.5% DMSO. Each test plate contained variouse controls, induction positive controls (1mM phenobarbital), cytotoxicity positive controls ([…] aflatoxin B1), vehicle controls (0.5% DMSO), and total lysis controls (0.5% DMSO). Cell morphology images were taken using an Essen IncuCyte FLR automated microscope, with six 96-well plates imaged in about 24 minutes. Images were captured and exported and JPEG files. Spent culture media was transfered to black-well plates for the LDH assay, and remaining media was sorted at -80 C for later use. Cells were treated with RLT buffer and frozen until shipped for gene expression analysis. Total RNA was isolated from the cell suspension in 75 uL of Buffer RLT (Qiagen, Germantown, MD 20874) by Quintiles/Expression Analysis (Durham, NC) using a custom isolation procedure. Total RNA from each plate well was transferred to a preamplification plate. Fluidigm's 96.96 Dynamic ArrayTM (Fluidigm, Amsterdam, the Netherlands) technology was used for gene expression analyses by quantitative reverse transcription polymerase chain reaction (qRT-PCR, performed by Quintiles/Expression Analysis, Durham, NC)89. Standard TaqManTM Assays (Applied Biosystems/ThermoFisher Scientific, Foster City, CA) were used to assess the expression of 93 genes selected based on their selectivity and sensitivity to important hepatic receptors known to be modulated by environmental chemicals; importance in human hepatocyte functionality; and hepatotoxicity. […]
SMILES,outcome,AC50
CNC(=O)CSP(=S)(OC)OC,inactive,
CCCN(CCC)c1c([N+](=O)[O-])cc(C(F)(F)F)cc1[N+](=O)[O-],inactive,
C[C@H]1[C@H](c2ccc(Cl)cc2)SC(=O)N1C(=O)NC1CCCCC1,,36.5 µM (active)
COP(=S)(OC)Oc1ccc(SC)c(C)c1,inactive,
CCc1ccc(C(=O)NN(C(=O)c2cc(C)cc(C)c2)C(C)(C)C)cc1,inactive,
CNC(=O)/C=C(\C)OP(=O)(OC)OC,inactive,
O=S1OCC2C(CO1)C1(Cl)C(Cl)=C(Cl)C2(Cl)C1(Cl)Cl (stereo not given),,62.7 µM (active)
O=C1c2ccccc2C(=O)N1SC(Cl)(Cl)Cl,inactive,
ClC1C(Cl)C(Cl)C(Cl)C(Cl)C1Cl (stereo not given),inactive,
O=[N+]([O-])/N=C1\NCCN1Cc1ccc(Cl)nc1,,36.4 µM (active)
O=C(O)C(F)(F)C(F)(F)C(F)(F)C(F)(F)C(F)(F)C(F)(F)C(F)(F)F,inactive,
COc1nn(CSP(=S)(OC)OC)c(=O)s1,inactive,
CC[C@H](C)[C@H]1O[C@]2(C=C[C@@H]1C)C[C@@H]1C[C@@H](C/C=C(\C)[C@@H](O[C@H]3C[C@H](OC)[C@@H](O[C@H]4C[C@H](OC)[C@@H](O)[C@H](C)O4)[C@H](C)O3)[C@@H](C)/C=C/C=C3\CO[C@@H]4[C@H](O)C(C)=C[C@@H](C(=O)O1)[C@]34O)O2 (tested in a mixture with another compound),,13.8 µM (active)
CCN(CC)C(=O)SCc1ccc(Cl)cc1,inactive,
CNC(=O)Oc1ccccc1OC(C)C,inactive,
CCC(C)Nc1c([N+](=O)[O-])cc(C(C)(C)C)cc1[N+](=O)[O-] (stereo not given),inactive,
CCCN(CCOc1c(Cl)cc(Cl)cc1Cl)C(=O)n1ccnc1,,44.3 µM (active)
N#Cc1c(Cl)c(Cl)c(Cl)c(C#N)c1Cl,,50 µM (active)
O=S(=O)(O)C(F)(F)C(F)(F)C(F)(F)C(F)(F)C(F)(F)C(F)(F)C(F)(F)C(F)(F)F,inactive,76 µM (active) and 50 µM (active) and 48 µM (active)

SMILES,outcome,AC50
CCOC1Oc2ccc(OS(C)(=O)=O)cc2C1(C)C (stereo not given),,74 µM (active)
CNC(=O)Oc1cccc(N=CN(C)C)c1,inactive,
C#CCN1C(=O)COc2cc(F)c(N3C(=O)C4=C(CCCC4)C3=O)cc21,,26.3 µM (active)
CC(C)OC(=O)Nc1cccc(Cl)c1,inactive,
CCC(C)(NC(=O)c1cc(Cl)c(C)c(Cl)c1)C(=O)CCl (stereo not given),,50.2 µM (active)
Oc1ccc(Cl)cc1Cc1ccccc1,inactive,80.2 µM (active)
O=C(O)COc1ccc(Cl)cc1Cl,inactive,
CN1CSC(=S)N(C)C1,inactive,
CC(C)N(C(=O)COc1nnc(C(F)(F)F)s1)c1ccc(F)cc1,inactive,
CC1(C)C(C=C(Cl)Cl)C1C(=O)OC(C#N)c1ccc(F)c(Oc2ccccc2)c1 (stereo not given),inactive,
Clc1ccccc1-c1nnc(-c2ccccc2Cl)nn1,inactive,
CC1(c2ccc(Oc3ccccc3)cc2)OC(=O)N(Nc2ccccc2)C1=O (stereo not given),,21.5 µM (active)
CC(C)(C)C(O)C(Oc1ccc(Cl)cc1)n1cncn1 (stereo not given),inactive,
OCCOc1ccccc1,inactive,
O=C(NC(=O)c1c(F)cccc1F)Nc1ccc(OC(F)(F)C(F)OC(F)(F)F)c(Cl)c1 (stereo not given),inactive,
COP(=O)(OC)OC=C(Cl)Cl,inactive,
Cc1[nH]c(=O)n(C(C)(C)C)c(=O)c1Cl,inactive,
CCC(C)(C)C(=O)OC1=C(c2ccc(Cl)cc2Cl)C(=O)OC12CCCCC2,inactive,
N#CN,inactive,
